PubChem BioAssay (Tox21)
Inconclusive results are not listed. Activity calls are given as the source filed them. Unless noted, the call rests on the fitted dose curve.

Legend:
[1] = qHTS assay to identify small molecule antagonists of the vitamin D receptor (VDR) signaling pathway - cell viability counter screen (AID 743225; active means well fitted curve in the direction sought with a large enough effect in the repeat runs; an effect the other way counts as inactive or inconclusive; further: on the % scale 0 is the no-effect control and ±100 the full control effect; nearly all actives have a fitted effect of over 50% in size); details: VDR-bla HEK293T viability, CellTiter-Glo luminescence, 16 h; series mostly up to 61 µM
Method in brief: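 Cells (VDR-UAS-bla HEK 293T) are plated, rested 4 h at 37C, dosed with compound and 3 nM final 1-alpha,25-dihydroxy vitamin D3, and incubated 16 h. Viability is taken from CellTiter-Glo luminescence in the reporter wells.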

[2] = qHTS assay to identify small molecule agonists of the NFkB signaling pathway (AID 1159509; active means well fitted curve in the direction sought with a large enough effect in the signal ratio in the repeat runs, not every such curve was filed as active; the % refers to the signal ratio; further: on the % scale 0 is the no-effect control and ±100 the full control effect); details: NFkB-bla ME-180 cells, beta-lactamase FRET ratio, 5 h; series mostly up to 61 µM
Method in brief: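 Pathway activation was measured in ME-180 cells stably expressing beta-lactamase under NF-kB response element control. Substrate cleavage was read as the 460/530 nm emission shift after 5 hr compound incubation.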

[3] = qHTS assay to identify small molecule agonists of the NFkB signaling pathway - cell viability counter screen (AID 1159515); details: NFkB-bla ME-180 viability, CellTiter-Glo luminescence, 5 h; series mostly up to 61 µM; further: on the % scale 0 is the no-effect control and ±100 the full control effect; nearly all actives have a fitted effect of over 55% in size
Method in brief: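 Counter screen run alongside the NFkB-bla agonist assay: ME-180 reporter cells exposed to compounds for 5 hr, then lysed with CellTiter-Glo in the same wells. Luminescence, read after 30 min, reflects viable cells.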

[4] = qHTS assay to identify small molecule agonists of the endoplasmic reticulum stress response signaling pathway (AID 1159516; active means well fitted activation curve with a large enough effect in the signal ratio in the repeat runs, not every such curve was filed as active; the % refers to the signal ratio; further: on the % scale 0 is the no-effect control and ±100 the full control effect); details: ESRE-bla HeLa, ER stress beta-lactamase reporter, 5 h; series mostly up to 61 µM
Method in brief: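 For this screen, HeLa cells stably carrying beta-lactamase under the ER stress response element received test compounds, positive controls or DMSO for 5 hr at 37 C; B/G FRET substrate was then added and dual-wavelength emission recorded.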

[5] = qHTS assay to identify small molecule agonists of the endoplasmic reticulum stress response signaling pathway - cell viability counter screen (AID 1159517); details: ESRE-bla HeLa viability, CellTiter-Glo luminescence, 5 h; series mostly up to 61 µM; further: on the % scale 0 is the no-effect control and ±100 the full control effect; nearly all actives have a fitted effect of over 50% in size
Method in brief: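 ESRE-bla HeLa cells (1,500/well) were plated overnight at 37 C and exposed to compounds for 5 hr. After the 2 hr beta-lactamase substrate read, CellTiter-Glo went into the same wells, and luminescence was read after 30 min at room temperature.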

[6] = target: Nuclear receptor ROR-gamma (Homo sapiens) (UniProt P51449); assay: qHTS assay to identify small molecule antagonists of the retinoid-related orphan receptor gamma (ROR-gamma) signaling pathway (AID 1159521; active means well fitted curve in the direction sought with a large enough effect in the repeat runs; an effect the other way counts as inactive or inconclusive; further: nearly all actives have a fitted effect of over 50% in size; further: potency means the concentration at half of the fitted maximal effect;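 on activity change, negative = inhibition: CHO cells with doxycycline inducible ROR-gamma driving an RORE luciferase reporter; top concentration of the series differs between compounds; on the % scale 0 is the no-effect control and ±100 the full control effect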); details: Tet-on RORgamma CHO cells, RORE-luciferase, 16 h; series mostly up to 92.4 µM
Method in brief: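 RORγ antagonism is scored from reduced reporter luminescence in Tet-on CHO cells. Induction used 1 uM final doxycycline hyclate for 16 h at 37 C, following a 2 h compound exposure.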

[7] = qHTS assay to identify small molecule agonists of the AP-1 signaling pathway - cell viability counter screen (AID 1159525); details: ME-180 AP-1-bla cells viability, ATP luminescence, 5 h; series mostly up to 76.8 µM; further: nearly all actives have a fitted effect of over 55% in size
Method in brief: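 Intracellular ATP by Cell Titer Glo luminescence (30 min, RT) in the same ME-180 AP-1-bla wells after the 5 h compound exposure at 37 °C. Normalised to tetra n-octyl ammonium bromide and DMSO controls.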

[8] = qHTS assay to identify small molecule agonists of the AP-1 signaling pathway (AID 1159526); details: ME-180 (cervical carcinoma) AP-1-bla reporter, beta-lactamase FRET ratio, 5 h; series mostly up to 76.8 µM; further: on the % scale 0 is the no-effect control and ±100 the full control effect
[9] = qHTS assay to identify small molecule antagonists of the retinoid-related orphan receptor gamma (ROR-gamma) signaling pathway - cell viability counter screen (AID 1159520; active means well fitted curve in the direction sought with a large enough effect in the repeat runs; an effect the other way counts as inactive or inconclusive; further: on the % scale 0 is the no-effect control and ±100 the full control effect; nearly all actives have a fitted effect of over 50% in size); details: Tet-on RORgamma CHO cells viability, ATP luminescence, 16 h; series mostly up to 92.4 µM
Method in brief: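 Cytotoxicity was read from cellular ATP (CellTiter-Glo luminescence) after 16 hr at 37 C with 1 uM doxycycline induction. The inducer was added 2 hr after compound transfer to Tet-on ROR gamma CHO cells.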

[10] = target: Retinoic acid receptor RXR-alpha (Homo sapiens) (UniProt P19793); assay: qHTS assay to identify small molecule agonists of the RXR signaling pathway (AID 1159527); details: HEK293T RXRa-UAS-bla, beta-lactamase ratio, 16 h; series mostly up to 76.8 µM; further: on the % scale 0 is the no-effect control and ±100 the full control effect; nearly all actives have a fitted effect of over 35% in size
Retinoic acid receptor RXR-alpha (Homo sapiens), sequence (P19793 whole entry, looked up): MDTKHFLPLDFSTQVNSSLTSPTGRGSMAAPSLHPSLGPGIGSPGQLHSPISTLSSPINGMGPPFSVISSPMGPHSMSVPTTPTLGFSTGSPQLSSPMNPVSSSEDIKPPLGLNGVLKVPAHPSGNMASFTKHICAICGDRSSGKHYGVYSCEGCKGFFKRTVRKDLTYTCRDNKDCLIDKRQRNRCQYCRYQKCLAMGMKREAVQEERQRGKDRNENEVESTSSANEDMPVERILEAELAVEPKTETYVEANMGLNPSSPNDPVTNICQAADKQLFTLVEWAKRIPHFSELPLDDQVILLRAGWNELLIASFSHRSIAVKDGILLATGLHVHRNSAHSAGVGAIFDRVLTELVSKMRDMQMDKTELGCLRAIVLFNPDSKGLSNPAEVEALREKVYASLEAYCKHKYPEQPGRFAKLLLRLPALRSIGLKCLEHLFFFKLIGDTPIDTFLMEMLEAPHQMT
Method in brief: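 qHTS of the Tox21 10K library in GeneBLAzer RXR-alpha HEK 293T cells carrying a beta-lactamase reporter […]; 16 hr treatment, 9-cis retinoic acid as agonist control, FRET read-out.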

NC(=O)N(O)[C@@H]1C=C[C@H](Oc2cccc(Oc3ccc(F)cc3)c2)C1
inactive: Potency [1] | outcome [2] | outcome [3] | outcome [4] | outcome [5] | Potency [6] | outcome [7]

O=C(c1ccc(O)cc1)c1ccc(Cl)cc1
inactive: Potency [1] | outcome [2] | outcome [3] | outcome [4] | outcome [5] | Potency [6] | outcome [7] | outcome [8]

ON(Cc1ccccc1)Cc1ccccc1
inactive: Potency [1] | outcome [2] | outcome [3] | outcome [4] | outcome [5] | Potency [9] | outcome [8]

CCCCCCCCCCCC[N+](C)(C)CC(=O)[O-]
inactive: outcome [2] | outcome [3] | outcome [4] | outcome [5] | Potency [6] | outcome [7] | outcome [8]

Cc1ccc(S)cc1
inactive: Potency [1] | outcome [2] | outcome [3] | outcome [4] | outcome [5] | Potency [6] | outcome [7] | outcome [8]

CC(C)c1nnc2ccc(-c3ocnc3-c3cc(F)ccc3F)cn12
inactive: Potency [1] | outcome [2] | outcome [3] | outcome [4] | outcome [5] | Potency [9]

CC#N
inactive: Potency [1] | outcome [2] | outcome [3] | outcome [4] | outcome [5] | Potency [9] | outcome [8]

CCCCCCCCCCCC[N+](C)(C)CCCS(=O)(=O)[O-]
inactive: Potency [1] | outcome [2] | outcome [3] | outcome [4] | outcome [5] | Potency [6] | outcome [7] | outcome [8]

CCc1cccc(N(C)C(N)=Nc2cccc3ccccc23)c1
inactive: Potency [1] | outcome [2] | outcome [3] | outcome [4] | outcome [5] | Potency [9]

CC(=O)OCC(=O)[C@H]1CC[C@H]2[C@@H]3CCC4=CC(=O)CC[C@]4(C)[C@H]3CC[C@]12C
inactive: Potency [1] | outcome [2] | outcome [3] | outcome [4] | outcome [5] | Potency [9] | outcome [8]

CCCCCC=CCC=CCCCCCCCC(=O)OCC
inactive: Potency [1] | outcome [2] | outcome [3] | outcome [4] | outcome [5] | Potency [9] | outcome [8]

CC[C@H](NC(=O)c1cc(F)ccc1NS(=O)(=O)c1cccc2cccnc12)c1ccccc1
inactive: Potency [1] | outcome [2] | outcome [3] | outcome [4] | outcome [5] | outcome [7]
active: Potency [6] 10.3 µM

O=C(OCCOCCO)c1ccccc1Nc1cccc(C(F)(F)F)c1
inactive: Potency [1] | outcome [2] | outcome [3] | outcome [4] | outcome [5] | outcome [7] | outcome [8]

CC1=CC(=O)CC(C)(C)C1(O)/C=C/C(C)=C\C(=O)O (configuration not stated)
inactive: Potency [1] | outcome [2] | outcome [3] | outcome [4] | Potency [9] | Potency [6] | outcome [7] | outcome [8] | Potency [10]

CCc1nn(CCCN2CCN(c3cccc(Cl)c3)CC2)c(=O)n1CCOc1ccccc1
active: Potency [6] 18.8 µM
inactive: outcome [2] | outcome [3] | outcome [4] | outcome [5] | outcome [8]

O=C(/C=C/c1ccccc1)OCCCc1ccccc1
inactive: Potency [1] | outcome [2] | outcome [3] | outcome [4] | Potency [9] | Potency [6] | outcome [7] | outcome [8] | Potency [10]

C[Si]1(C)O[Si](C)(C)O[Si](C)(C)O1
inactive: outcome [2] | outcome [3] | outcome [4] | Potency [9] | Potency [6] | outcome [7] | outcome [8] | Potency [10]

C=CC(C)(C)CC(=O)OC
inactive: Potency [1] | outcome [2] | outcome [3] | outcome [4] | outcome [5] | outcome [7] | outcome [8]

Cc1cc2nc3ccc(=[N+](C)C)cc-3sc2cc1N
inactive: Potency [1] | outcome [2] | outcome [3] | outcome [4] | outcome [5] | Potency [6]

Cc1oncc1C(=O)Nc1ccc(C(F)(F)F)cc1
inactive: Potency [1] | outcome [2] | outcome [3] | outcome [4] | Potency [9] | Potency [6] | outcome [7] | outcome [8]

COc1cc2[nH]c(=O)[nH]c(=O)c2cc1OC
inactive: Potency [1] | outcome [2] | outcome [3] | outcome [4] | Potency [9] | Potency [6] | outcome [7] | outcome [8] | Potency [10]

COCc1c(C(C)C)nc(C(C)C)c(/C=C/[C@@H](O)C[C@@H](O)CC(=O)O)c1-c1ccc(F)cc1
inactive: Potency [1] | outcome [2] | outcome [3] | outcome [4] | outcome [5] | outcome [7] | outcome [8] | Potency [10]

O=C(O)c1cccnc1C(=O)O
inactive: Potency [1] | outcome [2] | outcome [3] | outcome [4] | Potency [9] | Potency [6] | outcome [7] | outcome [8] | Potency [10]

C=CCCCCCCCCCCCCCCCC
inactive: viability change, negative = cytotoxic [1] 8.8% [at 6.95 µM] | activation [2] 0.162% [at 6.95 µM] | activity, negative = cytotoxic [3] -0.437% [at 6.95 µM] | activation [4] 3.12% [at 6.95 µM] | activity, negative = cytotoxicity [9] 6.9% [at 8.39 µM] | activity change, negative = inhibition [6] 11.3% [at 8.39 µM] | viability change, negative = cytotoxic [7] 4.34% [at 6.97 µM] | activation [8] -4.53% [at 6.97 µM]

c1cnc2c(n1)CCCC2
inactive: Potency [1] | outcome [2] | outcome [3] | outcome [4] | Potency [9] | Potency [6] | outcome [7] | outcome [8]

NC(=O)N(O)[C@@H]1COc2cc(OCc3ccccc3)ccc21
inactive: Potency [1] | outcome [2] | outcome [3] | outcome [4] | outcome [5] | Potency [6]

CCCCCCCCCCCCCCCCBr
inactive: Potency [1] | outcome [2] | outcome [3] | outcome [4] | activity, negative = cytotoxicity [9] 1.45% [at 19 µM] | activity change, negative = inhibition [6] 15.4% [at 19 µM] | viability change, negative = cytotoxic [7] 3.43% [at 15.8 µM] | activation [8] -6.6% [at 15.8 µM] | activation [10] 0.932% [at 15.8 µM]
